Source: PubChem BioAssay AID432 (Sanford-Burnham Center for Chemical Genomics, 2006)
About 15 (0.02%) of roughly 64,000 compounds were called active. No rule for the calls is given here. Not all results are given here. Potency and affinity values are given separately.

Biological target: Bcl-2-related protein A1 (Mus musculus) (UniProt Q07440)
Test: displacement of Bid BH3 peptide from Bfl-1 – biochemical, fluorescence polarization, FITC-Bid, mouse, primary screen (AID 432)
Settings: at 20 µM, stronger effect = higher value

Bcl-2-related protein A1 (Mus musculus), sequence (Q07440 whole entry, looked up): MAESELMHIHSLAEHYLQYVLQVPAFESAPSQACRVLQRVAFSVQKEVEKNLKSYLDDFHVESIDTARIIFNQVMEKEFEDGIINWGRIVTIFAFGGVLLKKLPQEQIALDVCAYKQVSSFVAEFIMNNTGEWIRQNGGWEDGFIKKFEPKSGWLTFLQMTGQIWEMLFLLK

displacement, inactive:
COC(=O)c1ccc(C2C(C(=O)Nc3ccc(C)cc3C)=C(C)Nc3ncnn32)cc1 (stereo unspecified) -1.9%
CCOC(=O)CN1C(=O)C(C)(C)Oc2ccc(C(=O)NC(C)(C)CC)cc21 -6.4%
Cc1cc(C)cc(N2CC34C=CC(O3)C(C(=O)OCC(=O)NCc3ccco3)C4C2=O)c1 (stereo unspecified) -10.1%
Cc1nc2scc(-c3ccccc3)c2c(=O)n1N -4%
COc1ccc(S(=O)(=O)Cc2ccc(C(=O)N3CCN(c4ccc(Cl)cc4)CC3)o2)cc1 -2.7%
Nc1nc(-c2cccc(NS(=O)(=O)c3ccccc3)c2)cs1 5.8%
CN(C)c1nc(NCc2ccccc2)nc(Oc2ccc(=O)[nH]n2)n1 -7.2%
COc1cc(C(c2nnnn2C2CCCC2)N2CCc3ccccc3C2)ccc1O (stereo unspecified) -5.3%
Cc1ccnc(NS(=O)(=O)c2ccc(NC(=O)C3CCCCC3C(=O)O)cc2)n1 (stereo unspecified) -3.9%
Cc1csc(NC(=O)CCn2c(=O)oc3ccccc32)n1 2.1%
O=C1CC(N(Cc2ccco2)C(=O)Nc2ccc(F)cc2)C(=O)N1c1ccc(F)cc1 (stereo unspecified) 1.2%
CCOc1ccc(OCC)c(NC(=O)CSc2nnc(-c3cccnc3)o2)c1 -6%
CCOC(=O)C1CCN(C2CC(=O)N(c3cccc(Cl)c3)C2=O)CC1 (stereo unspecified) 5.3%
CCN(CC)C(=O)CSC1=C(C#N)C(c2cccs2)C=C(C)N1 (stereo unspecified) 4.6%
O=C(NCCN1C(=O)C2C3C=CC(C3)C2C1=O)NCc1ccccc1 (stereo unspecified) 8.8%
CCOC(=O)C1CCCN(C(=O)c2cn(C)c3ccc(S(=O)(=O)N(C)C)cc3c2=O)C1 (stereo unspecified) -2.5%
COc1cccc(NC(=O)c2ncn[nH]2)c1 -5.2%
O=C(O)c1ccc(COc2c(F)c(F)cc(F)c2F)cc1 -4%
CCOCCn1c(SCc2cccc(C)c2)nc2c1c(=O)[nH]c(=O)n2C 2.1%
O=C(OCc1cccc2ccccc12)c1ccc2c(=O)[nH]c(CN3CCOCC3)nc2c1 -1.5%
Cc1cc2cc(C(c3nnnn3Cc3ccco3)N3CCc4ccccc43)c(=O)[nH]c2cc1C (stereo unspecified) 6.1%
CCOC(=O)Cc1nnc(NC(=O)c2cccc(OCC)c2)s1 -3.8%
CCn1cc(Cl)c(C(=O)Nc2nc3ccccc3n2CCN2CCCCC2)n1 7.6%
O=C(Nc1c(C(=O)N2CCCCC2)cnn1-c1ccccc1)c1ccccc1 1.1%
O=C1CCCCCN1C(=O)c1cccc(C(=O)N2CCCCCC2=O)c1 -3.4%
CCOCC(=O)N1CCCC(C(=O)OCC)C1 (stereo unspecified) 5.1%
COC(=O)c1cc(=O)[nH]c(SCc2cccc(C)c2)n1 -9.3%
CC(C)CCNC(=O)NC(=O)COc1ccccc1C#N -1.9%
CCCS(=O)(=O)N1CCCC(C(=O)NCCN(CC)c2ccccc2)C1 (stereo unspecified) -0.1%
CCCN1C(=O)CC(c2ccco2)Sc2ccccc21 (stereo unspecified) -8.4%
CN(C)S(=O)(=O)c1ccc(C(=O)Nc2ccc(F)cc2F)cc1 -3.7%
O=S(=O)(c1ccccc1)c1cccc(S(=O)(=O)N2CCCCC2)c1 -8.3%
CC1=C(C(N)=O)C(c2cccc(O)c2)n2nc(CCCO)nc2N1 (stereo unspecified) -2.3%
O=C(c1ccccc1S(=O)(=O)NCc1ccccc1)N1CCCCC1 -2.9%
CCCN(c1ccc(C(C)C)cc1)S(=O)(=O)c1c(C)noc1C -2%
COC(=O)Nc1ccc2c(c1)ncn2C1CCCCC1 -3.2%
Brc1ccccc1-c1nnc(CSc2nncn2-c2ccccc2)o1 -1.8%
CCCCC(CC)CNC(=O)c1ccc2c(c1)OCO2 (stereo unspecified) 0.7%
CC1CC(C)CN(Cc2nc3c(c(=O)n(C)c(=O)n3C)n2CCN2CCOCC2)C1 (stereo unspecified) 29.2%
Cc1ccc(S(=O)(=O)N(C)CCCC(=O)n2nc(C)cc2C)cc1 7%
COc1ccc(C2CCN(Cc3cccnc3)CC2O)cc1 (stereo unspecified) -8.7%
CCOC(=O)N1CCC(NC(=O)CN2C(=O)CSc3ncccc32)CC1 3.4%
Cc1ccc(S(=O)(=O)c2cc3c(=O)n4ccccc4nc3n(CC3CCCO3)c2=N)cc1C (stereo unspecified) -14.7%
Cc1cc(NCc2ccc(F)cc2Cl)n2nnnc2n1 -1.6%
Cc1c(N(C)C(=O)C23CC4CC(CC(C4)C2)C3)c(=O)n(-c2ccccc2)n1C -6%
CC1(C)NC(=O)N(c2ccccc2Cl)C1(C)NO (stereo unspecified) -2.3%
CCOC(=O)N1CCC(c2cc(=O)n3[nH]c(-c4ccccc4)cc3n2)CC1 5.1%
CCOC(=O)c1ccc(NC(=O)CC2C(=O)N(c3cccc(OC)c3)C(=O)N2CCOC)cc1 (stereo unspecified) -1.5%
O=C(c1cc2c(s1)CCCCC2)N1CCN(c2ncccn2)CC1 8.4%
O=C(CN1CCN(c2ccc(F)cc2)CC1)N1CCOCC1 -2.4%
COc1nc(N(C)C)nc(N(OC)S(=O)(=O)c2ccccc2Cl)n1 3.7%
CCC(C)c1c(O)nc(SCC(=O)c2ccccc2)[nH]c1=O (stereo unspecified) -7.8%
Cc1ccc(S(=O)(=O)NC(=O)COc2ccccc2C(N)=O)cc1 -4.3%
COc1ccccc1-c1nc(C#N)c(N2CCN(C(c3ccccc3)c3ccccc3)CC2)o1 -2.4%
CC(C)OCCCNC(=O)c1sc(=S)n(C)c1N 10.9%
CCOC(=O)C1CCN(CC(=O)Nc2c(C(=O)OC)[nH]c3ccccc23)CC1 -7%
CCOc1cc2c(cc1OCC)C(C(=O)O)C(c1cc(Br)c(O)c(OC)c1)N(C)C2=O (stereo unspecified) 6.3%
CCSCCNC(=O)c1cc(-n2cnnc2)ccc1Cl 3%
CCOC(=O)c1oc2cccc(O)c2c1CN(Cc1ccccc1)C(C)=O 1.2%
O=C(CCC(=O)N(CC(=O)NC1CCCCC1)Cc1ccco1)Nc1nccs1 -3.5%
CSc1nc(-c2ccccc2O)nc(-c2ccccc2O)n1 4.5%
NC(=O)CSc1nnc(-c2ccc(S(=O)(=O)N3CCCC3)cc2)n1Cc1ccco1 -5.3%
CC1CCN(CCCNC(=O)c2cc3sccc3n2C)CC1 1.5%
CCN1CCN(CC(=O)Nc2c(C(=O)OC)[nH]c3cccc(Cl)c23)CC1 -4.1%
O=C(O)c1ccc(NS(=O)(=O)c2ccc(Cl)cc2)cc1 -8.2%
CCn1c(SCC(=O)OC)nc2sc3c(c2c1=O)CCC3 2.2%
CCn1c(SC(C)C(=O)O)nc2sc3c(c2c1=O)CCC3 (stereo unspecified) 22.5%
Cn1c(=O)c2ncn(CC(=O)NCCC3=CCCCC3)c2n(C)c1=O -18.3%
COCCCNC(=O)Cn1cc2c(n1)CCCCC2 5%
O=C(c1cccc(S(=O)(=O)N2CCCCC2)c1)N1CCOCC1 -1.1%
COc1ccc(-c2cc(C(F)(F)F)nc(NC3CCCC3)n2)cc1OC -2.6%
CS(=O)(=O)c1nc(-c2ccccc2)cc(C(F)(F)F)n1 37.1%
CCOC(=O)Nc1c(O)ccc2oc(C)c(-c3ccccc3)c12 1.9%
Cc1ccc(C)c(-n2nnnc2SCC(=O)NCCC2=CCCCC2)c1 8.5%
CCc1ccccc1NC1=NCC(=O)N1C1CCCCC1 0.4%
Cc1ccc(CN2C(=O)CCC2C(=O)NC2CCCC2)cc1 (stereo unspecified) -12%
Cc1cc(NC(=O)Nc2cccc3ccccc23)no1 -1.4%
Cc1cc(O)ccc1Nc1nc2ccccc2nc1Nc1ccc(O)cc1C -1.4%
CN1CCN(C2=C(Cl)C(=O)N(c3ccc(Cl)cc3)C2=O)CC1 49.4%
CN1CCN(C2=C(Cl)C(=O)N(c3cccc(Cl)c3)C2=O)CC1 32.3%
CCSc1nnc(NC(=O)C(C)(C(F)(F)F)C(F)(F)F)s1 -5.7%
CCSc1nnc(NC(=O)C(C)C)s1 0.1%
Cc1ccc(C2C(C#N)=C(N)SC(N)=C2C#N)c(C)c1 -31.9%
NS(=O)(=O)c1ccc(-n2nncc2C23CC4CC(CC(C4)C2)C3)cc1 -2.1%
COC(=O)C1=C(N)Oc2cc(C)n(CC3CCCO3)c(=O)c2C1c1ccc(Cl)cc1 (stereo unspecified) -2.1%
c1cn(-c2ncnc3sc4c(c23)CCCC4)cn1 -0.8%
O=C(NCc1ccccc1)c1c[nH]c2ccc(S(=O)(=O)Nc3ccc4c(c3)OCCO4)cc2c1=O -3.6%
O=C(Nn1c(C2CCC2)nc2ccccc2c1=O)C1CCC1 -9%
Cn1c(=O)[nH]c(=O)c2c1nc(Br)n2Cc1ccccc1F -3.5%
CC(=O)c1ccc(OCC(O)CN2CCN(c3ccccn3)CC2)cc1 (stereo unspecified) -0.7%
CC1=CC(C)(C)N2C(=O)C3(C(C#N)=C(N)Oc4cc(O)ccc43)c3cccc1c32 (stereo unspecified) -2.9%
COc1ccc(NC(=O)c2cnn3c(C(F)(F)F)cc(-c4ccco4)nc23)cc1OC 12%
O=C(Nc1ccc2c(c1)OCO2)c1cnn2c(C(F)(F)F)cc(-c3ccco3)nc12 1%
COc1ccccc1N1CCN(C(=O)C(C)N(c2ccc(C)c(C)c2)S(C)(=O)=O)CC1 (stereo unspecified) -2%
COCCNC(=O)Cn1nc(C(F)(F)F)c(Br)c1C -0.1%
CC1CCC(NC(=O)CN2CCCN(Cc3ccc(F)cc3Cl)C2=O)CC1 (stereo unspecified) -0.5%
